From ChEMBL document CHEMBL4513149, “CO-ADD screening of MMV (CH) - MMV compounds” (2021)
Results with a measured potency or affinity are listed apart.

How the values were obtained:
Klebsiella pneumoniae = conditions: Concentration 20 uM; ASSAY_TEST Inhibition of Bacterial Growth; detection method Absorption (OD600); MEDIA CAMHB; plate type 384well; NBS; CORNING #3640; time 18 hr
Candida albicans = conditions: 20 µM
Cryptococcus neoformans = conditions: Concentration 20 uM; ASSAY_TEST Inhibition of Fungal Growth; detection method Resazurin; Absorption (OD600-OD570); plate type 384well; NBS; CORNING #3640

Row | Structure (SMILES) | Inhibition (Klebsiella pneumoniae) [%] | Inhibition (Candida albicans) [%] | Inhibition (Cryptococcus neoformans) [%]
1 | O=C(NCc1ccoc1)N1CCN(Cc2ccc3c(c2)OCO3)CC1 | 7.21 | 2.46 | 10.58
2 | N#Cc1ccc(-c2cnc(N)c(-c3ccc(C(N)=O)cc3)n2)cc1 | 16.03 | 4.25 | -3.91
3 | Nc1cccnc1Nc1ccc(Cl)cc1 | 2.25 | 1.73 | -10.6
4 | Cl.Cl.Cl.NS(=O)(=O)c1cncc(-c2ccc3nccc(-c4cn[nH]c4)c3n2)c1 | -1.63 | 3.16 | -2.89
5 | CC1CC1C(=O)NC1CCN(CC2(c3ccccc3)CCCCC2)CC1 (stereo not given) | 16.4 | 3.19 | -6.72
6 | CC(C)=CCC/C(C)=C\CNCCNC1C2CC3CC(C2)CC1C3 (stereo not given) | 18.7 | 2.31 | 16.24
7 | COc1cccc2c(C)nc(N=C(N)N)nc12.O=C(O)C(F)(F)F.O=C(O)C(F)(F)F | 9.38 | 2.56 | -13.06
8 | COC(=O)c1c(NC(=O)c2cc3ccccc3oc2=O)sc2c1CCN(Cc1ccccc1)C2 | 12.75 | 2.23 | -2.1
9 | O=C(NC1CC1)c1ccc(N2CCOc3ccc(Cl)cc32)s1 | 15.81 | 6.64 | 31.76
10 | Nc1ncc(-c2cn[nH]c2)cc1-c1nc2cc(Cl)cnc2[nH]1 | 5.89 | 4.36 | -3.87
11 | O=C1N(Cc2cc3ccccc3s2)CC2CN(Cc3ccccc3)CCN12 (stereo not given) | 2.73 | 2.62 | -4.73
12 | Cc1cc(C(=O)Nc2ccc(-c3ccccc3)cc2)no1 | 16.31 | 4.46 | -3.33
13 | CNC(=O)c1cc(S(=O)(=O)N2CCN(c3ccccn3)CC2)cs1 | 10.77 | 2.91 | -8.81
14 | O=C(NC1CC1)c1ccc(N2CCC(Cc3ccccc3)CC2)nc1 | 19.39 | 4.1 | -7.07
15 | C[C@H](C(N)=O)N1CCCC[C@H]1c1ccc(OCc2cccc(F)c2)cc1 | 11.66 | 2.64 | -9.53
16 | Cc1cc(Nc2ccncc2)n2nc(C)c(-c3ccccc3Cl)c2n1 | 15.32 | 1.91 | -9.03
17 | O=[N+]([O-])c1cn2c(n1)OC[C@@H](OCc1ccc(OC(F)(F)F)cc1)C2 [PRETOMANID] | 14.31 | 4.06 | -5.11
18 | CCOC(=O)c1c(NC(=O)c2c(F)c(F)c(F)c(F)c2F)sc(C(N)=O)c1C | 11.9 | 5.2 | -6.59

Row | Structure (SMILES) | Inhibition (Klebsiella pneumoniae) [%] | Inhibition (Candida albicans) [%] | Inhibition (Cryptococcus neoformans) [%]
19 | OCc1ccc(-c2cncc(Nc3cccc(Cl)c3)c2)cc1 | 12.75 | 4.13 | -14.16
20 | O=C(c1[nH]nc2c1CCCC2)N1CCN(Cc2ccc3c(c2)OCO3)CC1 | 7.71 | 2.93 | -11.77
21 | NCC(=O)N1CCn2c(nc(-c3ccccc3)c2Nc2ccc3c(c2)OCO3)C1 | 4.52 | 3.31 | 7.53
22 | CCC(C)NC(=O)c1ccc(NC(=O)C2(c3ccccc3)CCCC2)cc1 (stereo not given) | 1.96 | 3.52 | 9.11
23 | CC(C)(C)c1cc(C(=O)N2CCN(c3nccnc3C#N)CC2)n(Cc2ccccc2)n1 | 14.9 | 6.36 | 1.25
24 | O=C(NCCc1ccn(-c2ccccc2)n1)C1CCCCC1 | 6.33 | 3.92 | -9.22
25 | CCC(=O)Nc1ccccc1C(=O)Nc1ccccn1 | 11.13 | 3.37 | -4.64
26 | O=C(C1CCCCC1)N1CC(=O)N2CCc3ccccc3C2C1 (stereo not given) [PRAZIQUANTEL] | 12.46 | 4.53 | -6.4
27 | C[C@]1(O)C[C@@H](c2nc(-c3ccc4ccc(-c5ccccc5)nc4c3)c3c(N)nccn32)C1 [LINSITINIB] | 12.51 | 8.51 | -8.41
28 | Cc1ccc2nc(Cl)c(CNCc3cccs3)cc2c1 | 1.61 | 2.37 | -15.9
29 | O=C(Nc1nnc(S)s1)c1cc(Br)ccc1Cl | 6.18 | 4.73 | -3.6
30 | Cc1nc(-c2cccc(NCc3ccccc3)c2)[nH]c1C | 18.74 | 2.98 | -12.15
31 | CCCCS(=O)(=O)Nc1ccc2cnn(C)c2c1 | 10.18 | 2.57 | -4.93
32 | O=C(NCc1cc(Cl)cc(Cl)c1)c1c(C(F)(F)F)nc2ccccn12 | 15.19 | 8.03 | -5.43
33 | CCOc1ccc(OCC(=O)Nc2cc(C)cc(C)c2)cc1 | 6.85 | 9.23 | -6.41
34 | CC(Oc1cccc(Cl)c1)C(=O)Nc1ccc2oc(-c3ccncc3)nc2c1 (stereo not given) | 9.56 | 6.74 | -15
35 | Nc1nccc2ccc(-c3ccc4nccn4c3)cc12 | 18.72 | 2.07 | -1.17
